Source: PubChem
Sampled rows, rich in hits. Any-hit rate of the full collection: about 10%.
NIH3T3 tox – NIH 3T3 cell cytotoxicity. NIH 3T3 viability, CellTiter-Glo ATP luminescence, 48-72 h. Potency, µM (highest dose often 96.7 µM), without a hit: at the top dose activity change, negative = cytotoxicity, actives largely listed as inhibitors. actives 4.3% (n = 94,000). AID 1345082; note: % is set by controls: 0 for no effect and ±100 for the full control effect; nearly all actives have a fitted effect of over 55% in size
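Cytotoxicity was measured by CellTiter-Glo ATP luminescence after 48 or 72 h compound exposure at 37 °C. Mouse NIH 3T3 fibroblasts were seeded at 400 cells/well and dosed by 23 nL pin transfer.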
FLuc inh-1 – blocks purified firefly luciferase enzyme activity. actives 2.5% (n = 76,000). purified P. pyralis luciferase, luminescence, biochemical. P08659. Potency, µM (titrated, usually from 115 µM), hits mostly inhibitors; note: % is set by controls: 0 for no effect and ±100 for the full control effect; nearly all actives have a fitted effect of over 65% in size
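Purified P. pyralis luciferase (10nM final) in 50mM Tris acetate pH 7.5, 10mM Mg acetate, 0.01% Tween-20, 0.05% BSA with 10uM D-luciferin and 10uM ATP. Compounds titrated qHTS. Luminescence imaged on CCD.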
HEK293 tox – kills HEK 293 cells | actives 6.6% (n = 94,000) | HEK 293 viability, ATP luminescence (CellTiter-Glo), 48-72 h | AID 1345083 | Potency, µM (doses to about 115 µM), without a hit: top-dose activity change, negative = cytotoxicity, actives largely listed as inhibitors; note: % is set by controls: 0 for no effect and ±100 for the full control effect; nearly all actives have a fitted effect of over 60% in size
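250 HEK 293 cells/well; compound by pintool; incubated 48 or 72 hr at 37 degree Celsius; CellTiter-Glo added, 10 min RT, luminescence imaged.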
hNpr1 antagonist – antagonists of human natriuretic peptide receptor Npr1; P16066; HEK293 hNpr1 GloSensor cGMP, ANP-stimulated luminescence; Potency, µM (titrated, usually from 46.3 µM), for the others: at the highest dose activity change, negative = inhibition, most hits filed as inhibitors; actives 1.6% (n = 76,000); calls by dose curve; note: % is set by controls: 0 for no effect and ±100 for the full control effect; nearly all actives have a fitted effect of over 60% in size
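Compound pre-incubated 30 min at room temperature on GloSensor-loaded HEK293 cells stably carrying hNpr1 and the pGS-40F cGMP biosensor. Stimulation uses hNppA at 0.1 nM final; luminescence is taken at baseline and 20 min post-agonist.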
GPT2 inh – inhibitors of human GPT2 alanine aminotransferase; Q8TD30; Recombinant GPT2, coupled pyruvate oxidase/HRP Amplex Red fluorescence; Potency, µM (doses to about 57.7 µM), for the others: at the top dose activity change, negative = inhibition, usual class: inhibitors; actives 0.25% (n = 100,000); note: % is set by controls: 0 for no effect and ±100 for the full control effect; nearly all actives have a fitted effect of over 60% in size
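Recombinant GPT2 (10ng/uL) with 250uM a-KG and 2mM L-alanine, 30 min at room temperature, in HEPES pH 7.5 buffer. Pyruvate detected by pyruvate oxidase/HRP/Amplex Red fluorescence after 30 min in the dark; AOA (50uM) as positive control.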
FLuc SDR no ATP – binders stabilizing firefly luciferase, without ATP | shares compounds with FLuc inh-1 | Purified FLuc-C-HiBiT, Nano-Glo HiBiT luminescence, no ATP | Potency, µM (doses to about 32.7 µM), without a hit: top-dose activation (signal gain), hits mostly activators | actives 7.8% (n = 1,300); note: nearly all actives have a fitted effect of over 55% in size
FLuc SDR ATP – stabilizes firefly luciferase with ATP present | shares compounds with FLuc inh-1 | purified FLuc-C-HiBiT + ATP, HiBiT complementation luminescence | Potency, µM (top dose mostly 32.7 µM), for the others: at the top dose activation (gain of signal), most hits filed as activators | actives 8.7% (n = 1,300) | AID 1963319;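 note: signal reports ligand binding via conformational change of the enzyme rather than luciferase catalysis; % of control where 0% means no effect; nearly all actives have a fitted effect of over 55% in size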
FLuc inh-2 – inhibitors of firefly luciferase enzymatic activity. AID 1963320. purified FLuc-C-HiBiT enzyme, luciferin luminescence. actives 42% (n = 1,300). Potency, µM (highest dose often 32.7 µM), for inactives: top-dose activity change, negative = inhibition, hits mostly inhibitors. shares compounds with FLuc inh-1; note: % is set by controls: 0 for no effect and ±100 for the full control effect; nearly all actives have a fitted effect of over 70% in size
* = called active by the depositor; i = inactive; ? = inconclusive; / = not tested or not shown; [ ] = dose if it differs, or a comment. Unless noted, calls come from the whole dose curve; as a rule, active = well fitted curve in the direction sought with a large enough effect; inconclusive = small, poorly fitted or top-dose-only effect, or another doubt; inactive = no such curve, though single readings can be large; an effect the other way counts as inactive or inconclusive. Potency is the fitted concentration of half-maximal effect.

SMILES	NIH3T3 tox	FLuc inh-1	HEK293 tox	hNpr1 antagonist	GPT2 inh	FLuc SDR no ATP	FLuc SDR ATP	FLuc inh-2
Cc1ccc(C2Cn3nnc(-c4nc(-c5ccccc5Br)no4)c3CO2)c(C)c1 (centres undefined)	2%	i	-4%	5%	i	/	/	/
COc1ccccc1Nc1ccnc(N2CCCC(C(=O)N3CCOCC3)C2)n1 (centres undefined)	-42%	/	?	/	i	/	/	/
Cc1c(-c2ccccc2)[nH]c2c(CNC(=O)C3=NN(C)C(=O)CC3)cc(Cl)cc12	45µM*	4µM*	45µM*	-29%	0%	12%	9%	?
COc1ccc(-c2cc3c(=O)n(CCNC(=O)Cc4cccs4)ccn3n2)cc1	?	8.9µM*	?	-19%	i	?	?	?
O=C(Nc1c(C(=O)O)oc2ccccc12)c1ccc(C(F)(F)F)cc1	/	/	/	/	/	15%	9%	9.9µM*
CNC(=O)[C@@H]1CN(C(=O)c2cc(C)n(CCOC)c2C)C[C@H]1CO	-11%	i	-4%	0%	i	/	/	/
O=C(Nc1onc2c1CCCC2)c1ccccc1	/	/	/	/	/	18%	?	?
c1ccc(COc2ccccc2-c2nc3ccccc3s2)cc1	/	/	/	/	/	16%	13%	?
COc1ccc(OC)c(-c2nc3ccc(OC)cc3s2)c1	/	/	/	/	/	21%	14%	?
CCn1cc(-c2ccc(OC)cc2)cc1C(=O)O	-23%	25µM*	?	-3%	-6%	16%	14%	?
CCc1noc(-c2nnn3c2COC(c2ccc(Cl)cc2)C3)n1 (centres undefined)	?	i	-27%	?	i	/	/	/
COc1cccc(-c2cccc(COc3cnc4c(ccn4CC(=O)O)c3)c2)c1	/	/	/	/	/	7%[49.3 µM]	5%[49.3 µM]	?
COc1ccc(-c2noc([C@@H]3C[C@H](NCc4ccccn4)CN3C)n2)cc1	?	13µM*	100µM*	?	-20%[88.5 µM]	18%[49.3 µM]	15%[49.3 µM]	?
COc1ccc(CN2C[C@H](O)C[C@H]2c2nc(-c3ccc(OC)cc3)no2)cc1	-30%[174 µM]	11µM*	?	?	1%[88.5 µM]	-1%[49.3 µM]	1%[49.3 µM]	?
N#Cc1cccc(-c2cn3c(n2)N(C(=O)CC2CCCC2)CCC3)c1	-22%	?	?	-13%	i	/	/	/
CCOc1ccc(NC(=O)N2C[C@@H](F)C[C@H]2C(=O)N2CCc3ccccc3C2)cc1	-25%	i	-11%	5%	i	/	/	/
Cn1ccc2c(C(=O)NCc3cccnc3)nc(-c3ccc(N4CCOCC4)cc3)cc21	?	14µM*	112µM*	-11%[70.6 µM]	5%[88.5 µM]	15%[49.3 µM]	11%[49.3 µM]	?
COc1cc(C(=O)Nc2cc(C)c(O)c(-c3nc4ccccc4s3)c2)cc(OC)c1OC	/	/	/	/	/	15%	10%	-7%
